D1 ag – agonists of human D1 dopamine receptor | activation, % at 2 µM | 360,000 tested, 1% active | HEK293 T-REx D1 cells, calcium flux, agonist mode; in the data active = activation above about 30%
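Inducible HEK293 T-REx D1 cells, force-coupled to calcium signalling, were plated at 4000 cells/well with tetracycline and held overnight at 30 C. After no-wash calcium dye loading, compound-evoked calcium rise over 180 s flagged agonists.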
DRD3 agonist – agonists of human D3 dopamine receptor | P35462 | D3R DiscoveRx beta-arrestin cells, luminescence, 90 min | max activation, % | 410,000 tested, 0.58% active | AID 652048; in the data active = max activation above about 30%
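Agonist-mode cell screen: cells plated at 1500/well and incubated overnight at 37 °C, then exposed to library compounds for 90 min at 37 °C. Detection reagent was added for 30–60 min at room temperature, and luminescence was read.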
D1 antag – blocks dopamine activation of the human D1 receptor. P21728. HEK293 TREx D1 cells, calcium flux, dopamine EC80; hits give low values. activity change, negative = inhibition, % at 10 µM. 360,000 tested, 3.2% active. AID 504652; in the data active = activity change below about -30%
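After overnight tetracycline induction at 30 C, force-coupled D1 HEK293 cells took up a no-wash calcium dye at room temperature. Compounds were added and monitored 180 s, and the response to EC80 dopamine was then recorded.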
ERG Ets-DNA blk – ERG Ets/DNA interaction inhibition; fluorescence polarization, His-ERG Ets domain / labelled DNA; 370,000 tested, 0.028% active; Potency, µM (highest dose often 76.9 µM), actives largely listed as inhibitors; active = well fitted inhibition curve with a large enough effect in the polarisation, with a control signal flat; inconclusive = small, poorly fitted or top-dose-only effect, or effect the other way, or a change in a side signal; inactive = no such curve, though single readings can be large or run the other way; the % refers to the polarisation;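 note: polarization taken with two DNA probes labelled with fluorescein and Texas red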
Target sequence (P11308 whole entry, looked up, the tested form may be a part): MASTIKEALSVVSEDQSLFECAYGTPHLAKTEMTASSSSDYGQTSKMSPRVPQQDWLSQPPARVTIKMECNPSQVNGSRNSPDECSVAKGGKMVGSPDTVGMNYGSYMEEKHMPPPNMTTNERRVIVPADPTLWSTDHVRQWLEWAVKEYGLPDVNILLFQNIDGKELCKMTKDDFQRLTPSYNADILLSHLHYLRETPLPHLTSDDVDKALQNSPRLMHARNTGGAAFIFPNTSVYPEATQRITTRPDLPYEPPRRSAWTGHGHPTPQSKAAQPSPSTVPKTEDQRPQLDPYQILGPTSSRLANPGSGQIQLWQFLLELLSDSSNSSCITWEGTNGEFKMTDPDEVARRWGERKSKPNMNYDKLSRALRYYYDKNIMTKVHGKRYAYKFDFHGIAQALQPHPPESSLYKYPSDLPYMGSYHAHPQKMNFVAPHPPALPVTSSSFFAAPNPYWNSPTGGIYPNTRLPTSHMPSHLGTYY
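His-tagged ERG Ets domain (1 uM in the protein solution; 300mM KCl, 50mM Tris-HCl, 1mM EDTA, 1mM DTT, pH 7.5) received compound, then a probe mix of 5 nM fluorescein-DNA and 100nM Texas-615-DNA. Fluorescence polarization was read for both dyes.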
D3 antag – antagonists of human D3 dopamine receptor; P35462; D3R cells, DiscoveRx beta-arrestin luminescence, antagonist mode; hits give low values; max response, negative = inhibition, %; 360,000 tested, 2.5% active; AID 652054; in the data active = max response below about -50%; inconclusive = no clear call, values can overlap the other calls
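Cells plated overnight at 1500 cells/well, then exposed to library compounds with dopamine controls for 90 minutes at 37 degrees C. DiscoveRx reagent added for 30–60 minutes at room temperature; luminescence read, quantitative HTS format.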
D1 potentiator – enhances dopamine response at the human D1 receptor; AID 504651; HEK293 TREx D1 cells, calcium flux, dopamine EC20 potentiation; 360,000 tested, 0.036% active; potentiation, % at 10 µM; P21728; in the data active = potentiation above about 30%
A number is an active result; 0 = inactive; ? = inconclusive; - = no result shown. Sampled rows, rich in hits. Any-hit rate of the full collection: about 6.1%.

SMILES | D1 ag | DRD3 agonist | D1 antag | ERG Ets-DNA blk | D3 antag | D1 potentiator
COc1ccc(CNS(=O)(=O)c2ccc(-c3ccc(=O)[nH]n3)s2)cc1OC | 0 | 0 | 0 | 0 | 0 | 0
O=C(c1cccs1)c1cn(CCOc2ccc(F)cc2)c2ccccc12 | 35 | 0 | 0 | 0 | - | 0
CC(C)c1nc(CNC(=O)c2cc(COc3c(F)cccc3F)on2)cs1 | 0 | 0 | 0 | 0 | 0 | 0
CC(c1ccccc1)N(CC(=O)NC1CCCCC1)S(=O)(=O)c1cccc(C(F)(F)F)c1 (stereo not given) | 0 | 0 | 0 | 0 | 0 | 0
COC(=O)c1ccccc1NC(=O)Cn1c(CCC(=O)O)ccc1-c1cccs1 | 0 | 0 | 0 | 0 | 0 | 0
COc1ccc(NS(=O)(=O)c2ccc(OC)c(NC(=O)CCC3CCCCC3)c2)cc1 | 0 | 0 | -35 | 0 | 0 | 0
COC(=O)c1cc(S(=O)(=O)N2CCN(c3ccc(OC)cc3)CC2)c[nH]1 | 0 | 0 | 0 | 0 | - | 0
O=C(c1ccccc1NS(=O)(=O)c1ccc(Br)cc1)N1CCOCC1 | 0 | 0 | -33.0 | 0 | 0 | 0
C/C(=N\NS(=O)(=O)c1ccc(Cl)c([N+](=O)[O-])c1)c1ccc(C)o1 | 0 | 0 | 0 | 0 | -70.4 | 0
CC(O)(c1cccc(F)c1)c1nc(/C=C/c2ccccc2)cs1 (stereo not given) | - | 0 | - | - | -88 | -
CCOC(=O)CSC1=NC(=O)/C(=C\c2ccc(Cl)cc2)S1 | 100 | 0 | 0 | 0 | -78 | 0
COc1cccc(Nc2nc3ccccc3nc2NS(=O)(=O)c2cccs2)c1 | 0 | 0 | -32 | 0 | 0 | 0
CCOc1ccc(-n2c(-c3ccc(OC)cc3)cc3c2CC(C)(C)CC3=O)cc1 | 0 | 0 | 0 | 0 | - | 0
Cc1c(CNC2CCC(C)CC2)c(C(=O)O)c(C)n1Cc1ccccc1F (stereo not given) | 0 | 0 | -49.1 | 0 | - | 0
COc1cccc(Cn2c(C)c(CNCc3cccc(C)c3)c(C(=O)O)c2C)c1 | 0 | 0 | 0 | ? | - | 0
COC(=O)[C@H]1[C@@H](C)N(Cc2ccccc2)C(=O)N[C@H]1c1ccccc1 | - | 0 | - | 0 | -55 | -
COc1cc(/C=C/CN2CCC(CO)(CC3CCCCO3)CC2)ccc1O (stereo not given) | 0 | 0 | 0 | 0 | -66.8 | 0
COc1ccc(OC)c(/C(O)=C/C(=O)C(=O)Nc2cc(C)cc(C)c2)c1 | 0 | 0 | 0 | 0 | -86.3 | 0
O=C(Nc1ccc(F)cc1)C1CCC(N2C(=O)c3ccccc3C2=O)CC1 (stereo not given) | 0 | 0 | -30 | - | 0 | 0
COc1ccc(CNC(=O)c2cc3c(=O)n(Cc4ccco4)ccc3nc2C)cc1 | 0 | 0 | -35 | 0 | - | 0
O=C(Nc1ccc(C(=O)N2CCN(c3ccc(F)cc3)CC2)cc1)C1=CSCCO1 | 0 | 0 | 0 | 0 | 0 | 0
CCN(CC(=O)Nc1ccc(NC(C)=O)cc1)C(=O)Cc1c(Cl)cccc1Cl | 0 | 0 | 0 | 0 | 0 | 0
COC(=O)c1cc2oc(C)cc2n1Cc1ccc(C)cc1 | 0 | 0 | 0 | 0 | - | 0
Cc1cc(Cl)c(S(=O)(=O)NCC2CCCO2)cc1OCC(=O)NC1CCCCC1 (stereo not given) | 0 | 0 | 0 | 0 | 0 | 0
Cc1cccc(OCc2nnc(SCC(=O)OC3CCCCC3)o2)c1 | 0 | 0 | 0 | 0 | 0 | 0
SMILES | D1 ag | DRD3 agonist | D1 antag | ERG Ets-DNA blk | D3 antag | D1 potentiator
C=CCSc1ncc(-c2ccccc2)cn1 | 0 | 0 | -31 | 0 | 0 | 0
Cc1ccc2nc(N3CCN(C(=O)c4ccc(F)cc4)CC3)c(C#N)cc2c1 | 0 | 0 | -46.4 | 0 | 0 | 0
O=c1oc2ccccc2c2c1C(c1ccc(Cl)cc1)Nc1ccc3ccccc3c1-2 (stereo not given) | 0 | 0 | -64.1 | 0 | 0 | 0
Cn1c(NC(=O)c2ccc(S(=O)(=O)N3CCCCC3)cc2)cc(=O)n(C)c1=O | 0 | 0 | 0 | 0 | 0 | 0
NS(=O)(=O)c1ccc(NC(=O)CSc2nc3ccccc3[nH]2)cc1 | 0 | 0 | -84 | 0 | 0 | 0
CC1CN(C)C(C)C/C1=N\Oc1ccc([N+](=O)[O-])cc1 (stereo not given) | 0 | 0 | -31 | 0 | 0 | 0
CC(=O)c1ccccc1NC(=O)COC(=O)Cc1cccc(C(F)(F)F)c1 | 0 | 0 | 0 | 0 | 0 | 0
O=C(O)Cn1c(=O)n(Cc2ccccc2)c2ccccc21 | 0 | 0 | 0 | 0 | 0 | 0
